In PubChem BioAssay (NCATS):
Records with an inconclusive call do not appear. The source made the active and inactive calls. Unless noted, calls follow the shape of the dose curve; as a rule, active = well fitted curve in either direction with a large enough effect (not every such curve was filed as active); inconclusive = small, poorly fitted or top-dose-only effect, or another doubt; inactive = flat fitted curve, though single readings scatter.

Assays:
[1] = biological target: Lysosomal acid glucosylceramidase (Homo sapiens) (UniProt P04062); experiment: Glucocerebrosidase-p2 (AID 348; in the data active = potency below about 10 µM; also: potency is read from the fitted curve at half-maximal effect); settings: purified GBA, blue fluorogenic substrate, 40 min
Outline: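 Normal human glucocerebrosidase (0.2 nM) with blue fluorogenic substrate (80 uM final) in citrate/phosphate pH 5.9 with 10mM sodium taurocholate, 0.01% tween-20; 40 min RT, NaOH/glycine stop; fluorescence Ex 365/Em 440; AC50 from a titration from 0.6 nM upwards.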

[2] = AP1 Signaling Pathway (AID 357); settings: ME-180 AP-1-bla reporter, EGF-induced, beta-lactamase ratio, 5 h; at 7.69 µM (top of the series) unless noted;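 also: ME-180 reporter cells stimulated with EGF at its EC50 level; % is scaled to controls: 0 for no effect and ±100 for the full control effect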
Outline: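 Titration-series screen for positive or negative modulators of EC50 EGF-induced signaling in ME-180 cells carrying an AP-1-driven beta-lactamase reporter. After 5 hours at 37 degrees Celsius, CCF4 460nm/530nm emission ratio gave %Activity; AC50 values derived.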

[3] = biological target: Cytochrome P450 1A2 (Homo sapiens) (UniProt P05177); experiment: p450-cyp1a2 (AID 410; calls by dose curve; also: potency is read from the fitted curve at half-maximal effect;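 as to activity change, negative = inhibition: -100% = full effect of reference inhibitor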); settings: recombinant CYP1A2, luciferin-ME demethylation, luminescence; series mostly up to 57 µM
Outline: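 Read-out is luminescence from luciferin produced by CYP1A2 demethylation of Luciferin-ME (100uM, at Km). Detection reagent stopped the 60 min NADPH-dependent reaction; signals were normalized to 57 uM furafylline.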

[4] = NFAT Signaling Pathway (AID 444); settings: Jurkat NFAT-bla M1, carbachol, beta-lactamase ratio, 5 h; at 7.69 µM (top of the series) unless noted;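 also: carbachol stimulus at about its EC50 of 1 µM final; % is scaled to controls: 0 for no effect and ±100 for the full control effect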
Outline: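 Jurkat cells with NFAT-driven β-lactamase reporter and co-expressed M1 receptor, stimulated with carbachol (final 1 uM, ~EC50), compound titration, 5 h at 37 °C. CCF4 loaded 1 h at RT; 460/530 nm ratio gave %activity and AC50.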

[5] = Stat Signaling Pathway (AID 446); settings: ME-180 SIE beta-lactamase reporter, IL-6 stimulated, 5 h; at 7.69 µM (top of the series) unless noted;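 also: ME-180 cervical cancer cells given 40 pM IL-6 alongside compound; SIE-controlled beta-lactamase reporter measured as 460/530 nm FRET emission ratio; % is scaled to controls: 0 for no effect and ±100 for the full control effect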
Outline: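 Emission at 460 and 530 nm (excitation 405 nm) reports SIE-controlled beta-lactamase in ME-180 cells. Cells received compound with 40 pM IL-6 for 5 hrs at 37 C; data scaled between 300 pM IL-6 and 125 nM JAK-inhibitor controls.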

[6] = biological target: Glucocorticoid receptor (Homo sapiens) (UniProt P04150); experiment: GR-EFC Redistribution (AID 451; calls by dose curve; also: potency is read from the fitted curve at half-maximal effect); settings: CHO-K1 GR-EFC translocation, beta-gal luminescence, 2 h
Outline: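 CHO-K1 cells expressing nuclear EA and GR-ED fragments of b-gal; compounds titrated up to 46 uM final, 2 h at 37 C. GR nuclear translocation read as complemented b-gal luminescence after 1 h RT detection.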

[7] = biological target: Mitogen-activated protein kinase 10 (Mus musculus) (UniProt Q61831); experiment: JNK3 AlphaScreen Assay (AID 530); settings: JNK3 lysate, c-Jun phosphorylation; series mostly up to 57.1 µM;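 also: kinase came from lysate of stimulated human HepG2 cells; signal reports phosphorylation of biotinylated GST-cJun 1-79 at Ser73 with 10 µM ATP; % is scaled to controls: 0 for no effect and ±100 for the full control effect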
Outline: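 HepG2 lysate (IL-1b/TNFa pre-activated) + biotin-GST-cJun 1-79 + anti-pSer73 cJun; cpd titration, 15 min RT; ATP 10 uM start; Tris pH 7.6, MgCl2, DTT, vanadate; beads in EDTA buffer; AlphaScreen.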

[8] = biological target: 3',5'-cyclic-AMP phosphodiesterase 4B (Homo sapiens) (UniProt Q07343); experiment: qHTS Assay for Inhibitors of PDE-IV (AID 607; active = well fitted activation curve with a large enough effect in the main read-out, with a control signal flat, not every such curve was filed as active; also: % of control where 0% means no effect); settings: HEK293 ACTOne CNG channel cells, membrane potential fluorescence; series mostly up to 22.9 µM
Outline: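 The readout is membrane depolarisation from a cAMP-sensing CNG channel, detected with a potential dye at ex 535/em 590. Cells were HEK293-derived (endogenous PDE-IV) at 1000 cells/well, titrated up to 22.9 uM final.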

[9] = Primary qHTS for small molecule stabilizers of the endoplasmic reticulum resident proteome: Secreted ER Calcium Modulated Protein (SERCaMP) assay (AID 1508630; active = well fitted curve in the direction sought with a large enough effect; an effect the other way counts as inactive or inconclusive; also: % is scaled to controls: 0 for no effect and ±100 for the full control effect); settings: SH-SY5Y GLuc-SERCaMP (Gaussia luciferase released on ER calcium loss) secretion, thapsigargin, luminescence; series mostly up to 38.4 µM
Outline: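 The SH-SY5Y reporter protocol was run at 3 concentrations up to 38.3 uM (primary) or 11 concentrations (follow-up): 16 h compound, 100 nM thapsigargin for 4 h, then extracellular luciferase luminescence.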

[10] = biological target: Glucocorticoid receptor (Homo sapiens) (UniProt P04150); experiment: GR-GFP Redistribution (AID 450;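 active = compounds whose dose series gives a full or clear partial fitted curve of increased nuclear translocation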; also: potency is read from the fitted curve at half-maximal effect); settings: U2OS GR-GFP nuclear translocation, laser cytometry, 2 h
[11] = qHTS Assay for Identification of Small Molecule Agonists for Hypoxia Response Element Signaling Pathway (AID 914; active = well fitted activation curve with a large enough effect in the signal ratio, with a control signal flat, not every such curve was filed as active; the % refers to the signal ratio; also: % of control where 0% means no effect); settings: ME-180 (cervical carcinoma) HRE-bla reporter, beta-lactamase ratio, CoCl2, 17 h; activation: active compounds read high
Outline: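 HRE-bla ME-180 cells with beta-lactamase reporter under hypoxia response element, compounds with EC50 CoCl2 for 17 hours at 37 C. CCF4 substrate, 460nm/530nm emission ratio gave %Activity; AC50 from titration series.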

[12] = biological target: Cytochrome P450 3A4 (Homo sapiens) (UniProt P08684); experiment: qHTS Assay for Inhibitors and Substrates of Cytochrome P450 3A4 (AID 884; active = well fitted curve in the direction sought with a large enough effect; an effect the other way counts as inactive or inconclusive; also: potency is read from the fitted curve at half-maximal effect; nearly all actives have a fitted effect of over 50% in size); settings: recombinant CYP3A4, Luciferin-PPXE luminescence; series mostly up to 57.1 µM
Outline: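 Luminescent readout of luciferin produced by CYP3A4 (20 nM) dealkylation of Luciferin-PPXE, 25 uM (its KM). NADPH-driven reaction ran 60 min at RT after 10 min compound preincubation; data scaled to 57 uM ketoconazole as 100% inhibition.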

[13] = biological target: Cytochrome P450 3A4 (Homo sapiens) (UniProt P08684); experiment: qHTS Assay for Activators of Cytochrome P450 3A4 (AID 885; active = well fitted curve in the direction sought with a large enough effect; an effect the other way counts as inactive or inconclusive; also: nearly all actives have a fitted effect of over 65% in size); settings: recombinant CYP3A4, Luciferin-PPXE luminescence, 60 min; series mostly up to 57.1 µM
Outline: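 Activators are scored by enhanced luminescence from CYP3A4 conversion of luciferin-PPXE (25uM, equal to KM) to luciferin, after 60 min at RT with an NADPH-regenerating system.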

[14] = biological target: Cytochrome P450 2C19 (Homo sapiens) (UniProt P33261); experiment: qHTS Assay for Inhibitors and Substrates of Cytochrome P450 2C19 (AID 899; active = well fitted curve in the direction sought with a large enough effect; an effect the other way counts as inactive or inconclusive; also: potency is read from the fitted curve at half-maximal effect; nearly all actives have a fitted effect of over 60% in size); settings: recombinant CYP2C19, luciferin-H EGE luminescence; series mostly up to 57.1 µM
Outline: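 Luminescent read-out of luciferin formed from Luciferin-H EGE (10uM, equal to KM). Enzyme 5nM in 50mM KPO4; compound added, 10 min at 37C, then NADPH regenerating system for 60 min at 37C. Full inhibition defined by 57uM ketoconazole.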

[15] = Confirmation and Secondary Assay for Modulators of Hemoglobin Beta Chain Splicing at IVS2 654 locus (AID 910; active = well fitted curve in the direction sought with a large enough effect; an effect the other way counts as inactive or inconclusive;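 also: HeLa cells stably carrying EGFP split by mutant beta-globin IVS2-654 intron; % of control where 0% means no effect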); settings: HeLa EGFP-654 splicing reporter, GFP fluorescence, 48 h; series mostly up to 38.3 µM
Outline: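 HeLa cells stably expressing EGFP interrupted by β-globin IVS2-654 intron, seeded overnight in Opti-MEM/2% FCS, then treated 2 days at 37 °C. Restored splicing read as total peak GFP intensity per well by laser scanning cytometry (488 nm excitation, 500–520 nm emission); 500 nM antisense PNA as control.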

[16] = Confirmation and Secondary Assay for Modulators of Hemoglobin Beta Chain Splicing at IVS2 705 locus (AID 930; active = well fitted curve in the direction sought with a large enough effect; an effect the other way counts as inactive or inconclusive;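 also: HeLa cells stably expressing the EGFP-705 splicing reporter; GFP fluorescence per well restored by corrected splicing of the IVS2-705 intron in EGFP; % of control where 0% means no effect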); settings: HeLa EGFP-705 splicing reporter, GFP fluorescence, 48 h; series mostly up to 38.3 µM
Outline: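 HeLa cells stably carrying EGFP interrupted by mutant beta-globin intron 2 (IVS2-705) treated 2 days at 37C with compound; 500 nM antisense PNA as control. Correct splicing read as total peak GFP intensity per well by laser-scanning cytometry.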

[17] = biological target: Ubiquitin carboxyl-terminal hydrolase 1 (Homo sapiens) (UniProt O94782); experiment: Inhibitors of USP1/UAF1: Pilot qHTS (AID 504865; active = well fitted curve in the direction sought with a large enough effect; an effect the other way counts as inactive or inconclusive;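 also: rhodamine fluorescence freed from ubiquitin-rhodamine substrate followed over time; top concentration of the series differs between compounds; % is scaled to controls: 0 for no effect and ±100 for the full control effect; nearly all actives have a fitted effect of over 35% in size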); settings: purified USP1/UAF1, Ub-rhodamine cleavage fluorescence; series mostly up to 54.9 µM
Outline: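 1nM USP1/UAF1 + cpd, 15 min RT; start w/ Ub-Rho 150nM final; kinetic FL 480/540 nm, 6 reads q60 s. Buffer 50mM HEPES pH 7.8, 0.5mM EDTA, 1mM TCEP, 0.01% Tween-20, 0.1 mg/ml BSA.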

Sequence of 3',5'-cyclic-AMP phosphodiesterase 4B (Homo sapiens) (Q07343 whole entry, looked up): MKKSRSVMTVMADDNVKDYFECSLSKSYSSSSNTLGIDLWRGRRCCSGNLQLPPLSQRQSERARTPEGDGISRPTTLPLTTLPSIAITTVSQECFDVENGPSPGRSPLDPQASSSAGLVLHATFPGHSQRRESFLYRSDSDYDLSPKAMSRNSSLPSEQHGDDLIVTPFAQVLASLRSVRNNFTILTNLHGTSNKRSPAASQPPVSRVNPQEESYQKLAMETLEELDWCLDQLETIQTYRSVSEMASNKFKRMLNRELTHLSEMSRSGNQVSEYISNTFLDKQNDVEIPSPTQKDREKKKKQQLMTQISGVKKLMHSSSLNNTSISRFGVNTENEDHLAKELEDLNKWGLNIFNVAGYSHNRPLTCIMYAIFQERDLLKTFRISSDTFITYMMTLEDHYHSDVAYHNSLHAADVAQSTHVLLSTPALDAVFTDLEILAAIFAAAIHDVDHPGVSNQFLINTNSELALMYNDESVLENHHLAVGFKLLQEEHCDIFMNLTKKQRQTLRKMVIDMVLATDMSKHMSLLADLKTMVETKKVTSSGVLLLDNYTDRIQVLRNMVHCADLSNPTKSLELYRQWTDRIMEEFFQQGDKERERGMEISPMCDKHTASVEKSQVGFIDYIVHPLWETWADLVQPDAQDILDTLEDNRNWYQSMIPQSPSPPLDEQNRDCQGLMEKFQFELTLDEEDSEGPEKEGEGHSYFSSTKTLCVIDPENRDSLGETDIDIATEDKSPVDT
Sequence of Cytochrome P450 1A2 (Homo sapiens) (P05177 whole entry, looked up): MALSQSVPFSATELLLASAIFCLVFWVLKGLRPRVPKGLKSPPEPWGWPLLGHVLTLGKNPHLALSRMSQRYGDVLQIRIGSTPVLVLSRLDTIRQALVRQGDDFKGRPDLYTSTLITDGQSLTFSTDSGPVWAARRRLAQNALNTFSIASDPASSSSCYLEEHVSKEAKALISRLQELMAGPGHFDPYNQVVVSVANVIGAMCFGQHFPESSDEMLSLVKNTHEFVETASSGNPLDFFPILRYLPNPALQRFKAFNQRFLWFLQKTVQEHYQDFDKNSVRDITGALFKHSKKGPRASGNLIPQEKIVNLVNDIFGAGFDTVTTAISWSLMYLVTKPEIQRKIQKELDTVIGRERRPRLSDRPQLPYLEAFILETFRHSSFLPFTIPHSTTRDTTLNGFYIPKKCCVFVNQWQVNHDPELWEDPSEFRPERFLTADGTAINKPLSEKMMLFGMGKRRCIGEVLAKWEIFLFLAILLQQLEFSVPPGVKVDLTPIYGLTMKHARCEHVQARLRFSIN
Sequence of Lysosomal acid glucosylceramidase (Homo sapiens) (P04062 whole entry, looked up): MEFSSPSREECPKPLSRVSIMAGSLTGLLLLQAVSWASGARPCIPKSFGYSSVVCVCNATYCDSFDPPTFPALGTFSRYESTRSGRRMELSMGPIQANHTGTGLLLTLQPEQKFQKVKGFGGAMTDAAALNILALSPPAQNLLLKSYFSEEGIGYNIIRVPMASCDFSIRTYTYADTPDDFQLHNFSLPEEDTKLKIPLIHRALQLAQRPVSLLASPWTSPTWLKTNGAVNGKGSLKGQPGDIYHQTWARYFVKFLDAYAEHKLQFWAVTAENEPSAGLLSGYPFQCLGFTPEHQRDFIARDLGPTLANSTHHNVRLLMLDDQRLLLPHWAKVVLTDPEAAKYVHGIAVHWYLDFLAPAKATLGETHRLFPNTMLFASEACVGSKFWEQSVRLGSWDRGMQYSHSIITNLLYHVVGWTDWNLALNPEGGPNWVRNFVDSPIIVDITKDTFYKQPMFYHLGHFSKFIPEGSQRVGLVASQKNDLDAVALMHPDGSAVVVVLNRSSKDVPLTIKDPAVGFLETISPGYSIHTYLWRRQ
Sequence of Glucocorticoid receptor (Homo sapiens) (P04150 whole entry, looked up, the tested form may be a part): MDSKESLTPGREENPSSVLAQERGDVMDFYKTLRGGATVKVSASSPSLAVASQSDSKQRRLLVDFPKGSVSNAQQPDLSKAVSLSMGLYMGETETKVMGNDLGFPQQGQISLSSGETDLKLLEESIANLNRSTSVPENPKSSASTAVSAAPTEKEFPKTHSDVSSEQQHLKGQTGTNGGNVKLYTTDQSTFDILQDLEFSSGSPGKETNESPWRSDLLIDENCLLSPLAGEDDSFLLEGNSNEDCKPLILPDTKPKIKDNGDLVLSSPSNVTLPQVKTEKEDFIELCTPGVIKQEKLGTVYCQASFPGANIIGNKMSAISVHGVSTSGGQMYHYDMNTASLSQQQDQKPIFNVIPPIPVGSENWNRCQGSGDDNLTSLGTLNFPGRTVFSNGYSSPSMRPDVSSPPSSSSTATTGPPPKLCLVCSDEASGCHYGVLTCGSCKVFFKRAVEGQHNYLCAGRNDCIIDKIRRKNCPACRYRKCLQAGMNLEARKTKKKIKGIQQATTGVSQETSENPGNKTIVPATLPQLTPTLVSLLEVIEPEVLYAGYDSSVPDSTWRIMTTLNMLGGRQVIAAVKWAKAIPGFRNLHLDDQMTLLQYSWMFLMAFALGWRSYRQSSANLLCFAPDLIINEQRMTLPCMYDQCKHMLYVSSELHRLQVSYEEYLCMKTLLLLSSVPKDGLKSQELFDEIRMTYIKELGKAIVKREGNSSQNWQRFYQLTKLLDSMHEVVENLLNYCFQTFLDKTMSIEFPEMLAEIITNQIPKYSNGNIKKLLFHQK
Sequence of Cytochrome P450 3A4 (Homo sapiens) (P08684 whole entry, looked up): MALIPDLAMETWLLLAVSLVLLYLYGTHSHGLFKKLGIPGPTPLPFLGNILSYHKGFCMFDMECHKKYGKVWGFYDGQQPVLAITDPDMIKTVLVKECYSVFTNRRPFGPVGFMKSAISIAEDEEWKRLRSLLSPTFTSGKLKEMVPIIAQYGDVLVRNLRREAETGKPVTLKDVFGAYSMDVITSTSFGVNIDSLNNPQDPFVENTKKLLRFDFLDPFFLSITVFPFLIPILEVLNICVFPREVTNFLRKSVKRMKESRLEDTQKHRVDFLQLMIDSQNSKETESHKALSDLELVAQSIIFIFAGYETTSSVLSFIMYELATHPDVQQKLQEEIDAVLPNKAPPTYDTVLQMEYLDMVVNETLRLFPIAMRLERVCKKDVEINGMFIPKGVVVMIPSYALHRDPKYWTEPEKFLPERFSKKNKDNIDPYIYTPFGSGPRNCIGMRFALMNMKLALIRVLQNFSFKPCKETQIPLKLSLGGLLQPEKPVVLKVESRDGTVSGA
Sequence of Cytochrome P450 2C19 (Homo sapiens) (P33261 whole entry, looked up): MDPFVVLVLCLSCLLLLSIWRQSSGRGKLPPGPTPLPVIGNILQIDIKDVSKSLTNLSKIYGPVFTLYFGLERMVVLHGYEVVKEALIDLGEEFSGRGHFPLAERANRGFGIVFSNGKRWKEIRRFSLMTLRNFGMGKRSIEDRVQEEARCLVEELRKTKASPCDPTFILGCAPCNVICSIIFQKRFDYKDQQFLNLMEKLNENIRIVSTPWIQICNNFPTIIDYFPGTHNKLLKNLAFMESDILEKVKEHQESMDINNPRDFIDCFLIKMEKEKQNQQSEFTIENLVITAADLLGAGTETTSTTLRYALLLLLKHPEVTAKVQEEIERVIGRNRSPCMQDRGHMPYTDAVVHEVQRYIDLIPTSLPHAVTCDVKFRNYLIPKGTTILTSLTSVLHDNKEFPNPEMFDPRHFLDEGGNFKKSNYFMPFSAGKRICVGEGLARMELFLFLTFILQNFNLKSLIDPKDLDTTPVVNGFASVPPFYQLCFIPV
Sequence of Ubiquitin carboxyl-terminal hydrolase 1 (Homo sapiens) (O94782 whole entry, looked up): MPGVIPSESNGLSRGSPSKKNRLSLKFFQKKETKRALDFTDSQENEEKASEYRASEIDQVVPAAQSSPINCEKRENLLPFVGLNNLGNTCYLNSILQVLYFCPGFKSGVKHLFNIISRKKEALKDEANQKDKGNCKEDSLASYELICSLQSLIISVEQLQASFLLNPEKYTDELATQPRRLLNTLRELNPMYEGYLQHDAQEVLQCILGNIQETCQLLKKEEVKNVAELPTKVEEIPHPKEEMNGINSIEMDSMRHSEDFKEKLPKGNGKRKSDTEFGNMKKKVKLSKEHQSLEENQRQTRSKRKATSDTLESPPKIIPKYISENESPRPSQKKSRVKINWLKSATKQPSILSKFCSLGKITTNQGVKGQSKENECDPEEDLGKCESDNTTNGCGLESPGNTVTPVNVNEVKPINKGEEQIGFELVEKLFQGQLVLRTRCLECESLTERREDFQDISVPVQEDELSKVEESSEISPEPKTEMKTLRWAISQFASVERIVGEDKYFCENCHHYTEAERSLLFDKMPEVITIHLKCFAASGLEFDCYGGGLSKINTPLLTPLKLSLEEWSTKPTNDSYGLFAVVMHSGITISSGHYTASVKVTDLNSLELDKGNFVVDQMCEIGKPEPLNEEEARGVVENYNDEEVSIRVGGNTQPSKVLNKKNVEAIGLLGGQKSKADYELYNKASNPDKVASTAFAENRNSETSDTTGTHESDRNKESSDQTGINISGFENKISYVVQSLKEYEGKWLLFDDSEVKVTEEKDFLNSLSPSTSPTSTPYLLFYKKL

COc1ccc(NC(=O)N2CC3(CCN(C(=O)c4cnccn4)CC3)C2)cc1
inactive: Potency [1] > 11.4 µM | activity change, negative = inhibition [2] 0.0652% | Potency [3] | activity change, negative = inhibition [4] 15.4% | activity, negative = inhibition [5] 4.6% | Potency [6] > 46 µM | Potency [7] | Potency [8] | outcome [9]

O=S(=O)(c1ccccc1)N1CCC2(CC1)CN(Cc1nccs1)C2
inactive: Potency [1] > 11.4 µM | activity change, negative = inhibition [2] 11.1% | Potency [3] | activity change, negative = inhibition [4] -29.2% | activity, negative = inhibition [5] 9.77% | Potency [6] > 46 µM | Potency [7] | Potency [8] | outcome [9]

O=c1c(-c2cc(F)cc(F)c2)nc2cnc(Oc3ccccc3)nc2n1C1CC1
active: Potency [3] 2.51 µM
inactive: Potency [1] > 11.4 µM | activity change, negative = inhibition [2] -6.73% | activity change, negative = inhibition [4] -0.993% | activity, negative = inhibition [5] -0.523% | Potency [10] > 9.22 µM | Potency [6] > 46 µM | Potency [7] | Potency [8] | activation [11] 7.93% | outcome [9]

COCCn1c(=O)c(-c2cn(C)c3ccccc23)nc2cncnc21
active: Potency [3] 0.398 µM | Potency [12] 3.16 µM
inactive: Potency [1] > 11.4 µM | activity change, negative = inhibition [2] 1.74% | activity change, negative = inhibition [4] -1.67% | activity, negative = inhibition [5] -9.49% | Potency [10] > 9.22 µM | Potency [6] > 46 µM | Potency [7] | Potency [13] | outcome [9]

O=c1c(-c2cccc(F)c2)nc2cncnc2n1-c1ccccc1
inactive: Potency [1] > 11.4 µM | activity change, negative = inhibition [2] -10.3% | activity change, negative = inhibition [4] -2.26% | activity, negative = inhibition [5] -2.29% | Potency [10] > 9.22 µM | Potency [6] > 46 µM | Potency [7] | Potency [13] | outcome [9]
active: Potency [3] 10 µM

Cc1cccc(CNc2ncncc2-c2cccc(NS(C)(=O)=O)c2)c1
active: Potency [3] 12.6 µM | Potency [12] 0.158 µM | Potency [14] 6.31 µM
inactive: Potency [1] > 11.4 µM | activity change, negative = inhibition [2] -5.04% | activity change, negative = inhibition [4] 8.42% | activity, negative = inhibition [5] 0.163% | Potency [6] > 46 µM | Potency [7] | Potency [8] | Potency [13] | Potency [15] | activation [11] 3.55% | outcome [16] | Potency [17] | outcome [9]

CC(=O)N1CCC2(CC1)CCN(c1ccccn1)CC2
inactive: Potency [1] > 11.4 µM | activity change, negative = inhibition [2] 1.64% | Potency [3] | activity change, negative = inhibition [4] -29.8% | activity, negative = inhibition [5] 6.98% | Potency [6] > 46 µM | Potency [7] | Potency [8] | outcome [9]
